Experiment [1] is described as follows: signal quenchers or enhancers, Cy5 substrate/SSB – biochemical, NIH Clinical Collection, E. coli SSB, artefact control for HCV NS3 helicase inhibitor project (AID 743268; call rule not given here). To be noted: Cy5-oligo bound E. coli SSB, fluorescence interference.
Experiment [2] has as its system Hepatitis C virus NS3 helicase. Kind of experiment: blockers of NS3h binding to DNA – biochemical, fluorescence polarization, NIH Clinical Collection, primary screen (AID 743270; call rule not given here). Particulars: NS3 helicase binding to Cy5-dT15 DNA, stronger effect = higher value, concentration not given here. For orientation: Fluorescence polarisation rises when a labelled molecule tumbles more slowly, as on binding a larger partner.

The target of experiment [3] is Single-stranded DNA-binding protein (Escherichia coli (strain K12)) (UniProt P0AGE0). As to the kind of experiment: SSB-ssDNA binding inhibitors – biochemical, fluorescence polarization, NIH Clinical Collection, counter-screen for HCV NS3 helicase inhibitor project (AID 743271; in the data active = inhibition above about 28%). To be noted: E. coli SSB-DNA binding, stronger effect = higher value, concentration not given here.

Experiment [4] can be described thus: compounds distorting NS3 helicase fluorescence signal – biochemical, NIH Clinical Collection, artefact control for HCV NS3 helicase inhibitor project (AID 743272; call rule not given here;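 also: HCV NS3 helicase with a Cy5 labelled single stranded DNA probe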). To be noted: fluorescence interference counterscreen, HCV NS3 helicase assay; stronger effect = lower value.
The target in experiment [5] is 6-phosphogluconate dehydrogenase, decarboxylating (Homo sapiens) (UniProt P52209). Kind of experiment: inhibition of human phosphogluconate dehydrogenase – biochemical, recombinant enzyme, NADPH absorbance, primary screen (AID 1159550;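 active = at least 20% inhibition of 6-phosphogluconate dehydrogenase activity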). Particulars: recombinant 6PGD, NADPH absorbance 341 nm; at 10 µM; stronger effect = higher value.
Experiment [6] in a line: modulation of C. elegans fzo-1 (AID 1259413; call rule not given here;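 also: fzo-1 mutant C. elegans worms in liquid wells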). To be noted: C. elegans fzo-1 modulator screen, mean read-out; stronger effect = higher value.
Experiment [7] is described as follows: EMT-state selective cytotoxicity in co-culture – imaging, PC-3E GFP, TEM4-18 mCherry, primary screen (AID 1345086;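 active = compounds killing one labelled cell type while sparing the other, by normalised counts and ratio limits, not self-fluorescent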;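 as to all read-outs here: cells exposed to compound for 72 h before imaging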;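 as to red/green cell ratio (normalised): normalised mesenchymal count divided by normalised epithelial count so high means epithelial killing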). Particulars: PC-3E GFP / TEM4-18 mCherry co-culture, imaging cell counts, at 1 µM; for red/green cell ratio (normalised): actives lie on both sides, counts scaled to control wells, 1 = unselective.
Experiment [8] is described as follows: MELAS cybrid and Rieske KO viability enhancers – cell-based, MELAS cybrids, Rieske KO mouse fibroblasts, CellTiter-Glo, primary screen (AID 1508586;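 active = mean z-score across replicates of 1.96 or higher in either the MELAS or the Rieske mutant cell line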;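 also: z relative to plate mean and SD of compound and empty wells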). Particulars: low glucose.
The target of experiment [9] is NAD(+) hydrolase SARM1 (Homo sapiens) (UniProt Q6SZW1). As to the kind of experiment: blocking NAD cleavage by SARM1 SAM-TIR – cell lysate, NAD-Glo luminescence (AID 1508614;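 active = compound whose remaining NAD level is above about 45 nM, limit read from the data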;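 also: higher remaining NAD means stronger inhibition of SARM1 NADase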). Particulars: SAM-TIR HEK293T lysate NADase, at 1 µM, stronger effect = higher value.
The test system of experiment [10] is F380Y. As to the kind of experiment: BK channel mutant inhibitors and activators – cell-based, U2OS BacMam, thallium flux, beta subunits, selectivity assay, profiling panel (AID 1259406).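 Also: initial slope of Thallos dye fluorescence rise after thallium is added; log ratio against the mean of 0.3% DMSO vehicle wells on the same plate.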 Particulars: U2OS BacMam BK variants, at 30 µM.
For experiment [11], the system named is F380Y/beta2Delta. The experiment is described as above. Particulars: U2OS BacMam BK variants, at 30 µM.
The target in experiment [12] is Calcium-activated potassium channel subunit alpha-1 (Homo sapiens) + Leucine-rich repeat-containing protein 26 (Homo sapiens) (UniProt Q12791+Q2I0M4). Described as above. Particulars: U2OS BacMam BK variants, F380Y/Slo1WT/gamma1, at 30 µM.
The subject of experiment [13] is R275C. The experiment is described as above. To be noted: U2OS BacMam BK variants, at 30 µM.
Experiment [14] relates to R275C/beta1. The experiment is described as above. Particulars: U2OS BacMam BK variants, at 30 µM.
Experiment [15] concerns R275C/beta2Delta. Described as above. To be noted: U2OS BacMam BK variants, at 30 µM.
Experiment [16] deals with Mitogen-activated protein kinase 7 (Homo sapiens) (UniProt Q13164). As to the kind of experiment: Gal4-ERK5 driven luciferase induction – cell-based, HTS, primary screen (AID 1508626;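 active = luciferase signal above three times the same-plate solvent-only control wells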;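 also: luciferase driven by Gal4-ERK5 fusion binding five Gal4 sites before minimal TATA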). To be noted: HeLa Gal4-ERK5 transactivation, 18 h, at 5 µM, stronger effect = higher value.
Experiment [17] is described as follows: galactose survival enhancers in mitochondrial complex I cybrids – cell-based, galactose medium, ATP luminescence, primary screen (AID 1645843;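 active = z-score of at least 1.8 in each of two replicates, scored against plate mean and spread of sample wells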;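 also: positive z means more ATP and so rescue of galactose-driven cybrid death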). Particulars: complex I mutant cybrid cells, 72 h, stronger effect = higher value.
Experiment [18] in a line: P. berghei load reduction in hepatocytes – cell-based, HepG2, luciferase luminescence, HepG2 viability, primary screen (AID 624349; in the data active = parasite load remaining mostly below about 12%, no sharp cut-off; inactive = mostly above about 10%;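 also: 100% = mean of DMSO negative control wells on the same plate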). To be noted: P. berghei liver stage in HepG2, luciferase luminescence, concentration not given here; parasite load remaining: stronger effect = lower value; viability: measured here: HepG2 viability without parasites.
A short description of experiment [19]: viability loss with induced miR-34 in A549 – imaging, A549 dox-inducible miR-34, nuclei and caspase counts, primary screen (AID 1347080;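 active = compounds whose cell count with miR-34 switched on is under 0.7 times the count with it off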). Particulars: A549 miR-34 inducible, Hoechst nuclei count, 48 h.
The mark [20] stands for this setting: measured here: epithelial PC-3E GFP cell survival.
Setting [21] is: measured here: mesenchymal TEM4-18 mCherry cell survival.
[22] abbreviates: MELAS cybrid survival, CellTiter-Glo 48 h, stronger effect = higher value.
The mark [23] stands for this setting: Rieske KO mouse fibroblast survival, CellTiter-Glo 72 h.

For orientation: inhibition means the change of the read-out against control, counted positive when it falls. One may read the viability as a read-out of living cells in per cent, often relative to untreated cells.

SMILES strings stand for the structures. Values joined by “and” are separate entries in the source; they are usually repeats but may differ in a detail not shown here. Equal values may be shown once. Active and inactive are the calls of the source.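 The calls were made as follows, unless noted: active = thallium flux through the channel raised or lowered by more than 3 SD from vehicle-only wells, actives on both sides; inactive = the rest.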

Chain of 6-phosphogluconate dehydrogenase, decarboxylating (Homo sapiens) (P52209 whole entry, looked up): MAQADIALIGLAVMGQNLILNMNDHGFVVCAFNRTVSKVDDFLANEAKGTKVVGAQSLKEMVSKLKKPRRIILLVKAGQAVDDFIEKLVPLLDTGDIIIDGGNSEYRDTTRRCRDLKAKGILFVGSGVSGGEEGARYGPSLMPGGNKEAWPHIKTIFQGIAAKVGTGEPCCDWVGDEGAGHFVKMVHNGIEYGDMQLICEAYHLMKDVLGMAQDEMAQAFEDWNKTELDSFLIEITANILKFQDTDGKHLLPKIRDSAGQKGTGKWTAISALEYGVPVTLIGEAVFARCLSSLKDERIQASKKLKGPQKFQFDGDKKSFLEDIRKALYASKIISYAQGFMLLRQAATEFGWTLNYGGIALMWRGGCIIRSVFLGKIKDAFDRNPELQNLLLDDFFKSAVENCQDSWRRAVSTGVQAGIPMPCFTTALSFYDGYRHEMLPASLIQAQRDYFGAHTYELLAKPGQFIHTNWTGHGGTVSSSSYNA
Chain of Mitogen-activated protein kinase 7 (Homo sapiens) (Q13164 whole entry, looked up, the tested form may be a part): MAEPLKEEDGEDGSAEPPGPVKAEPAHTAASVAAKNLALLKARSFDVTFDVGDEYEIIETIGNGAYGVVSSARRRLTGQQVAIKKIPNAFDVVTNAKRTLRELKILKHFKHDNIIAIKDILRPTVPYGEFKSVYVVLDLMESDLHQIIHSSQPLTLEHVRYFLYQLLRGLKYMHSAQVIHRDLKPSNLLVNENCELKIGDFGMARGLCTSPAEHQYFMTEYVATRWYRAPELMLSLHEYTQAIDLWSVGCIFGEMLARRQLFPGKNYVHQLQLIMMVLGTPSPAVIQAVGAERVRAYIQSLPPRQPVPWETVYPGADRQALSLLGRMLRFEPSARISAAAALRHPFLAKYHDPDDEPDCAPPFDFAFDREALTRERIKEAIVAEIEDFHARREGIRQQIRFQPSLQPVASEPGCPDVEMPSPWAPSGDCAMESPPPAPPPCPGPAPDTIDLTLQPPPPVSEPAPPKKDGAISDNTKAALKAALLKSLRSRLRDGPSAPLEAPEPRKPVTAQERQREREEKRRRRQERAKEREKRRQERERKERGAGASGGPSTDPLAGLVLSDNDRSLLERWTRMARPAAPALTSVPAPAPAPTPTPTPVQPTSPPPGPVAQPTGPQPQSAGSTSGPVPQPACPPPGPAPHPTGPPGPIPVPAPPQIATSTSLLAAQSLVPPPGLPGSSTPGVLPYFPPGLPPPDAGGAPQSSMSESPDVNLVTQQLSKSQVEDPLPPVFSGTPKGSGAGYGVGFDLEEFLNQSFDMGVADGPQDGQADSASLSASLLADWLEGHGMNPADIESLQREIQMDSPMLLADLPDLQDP
Chain of Calcium-activated potassium channel subunit alpha-1 (Homo sapiens) + Leucine-rich repeat-containing protein 26 (Homo sapiens) (Q2I0M4 whole entry, looked up, one chain of several): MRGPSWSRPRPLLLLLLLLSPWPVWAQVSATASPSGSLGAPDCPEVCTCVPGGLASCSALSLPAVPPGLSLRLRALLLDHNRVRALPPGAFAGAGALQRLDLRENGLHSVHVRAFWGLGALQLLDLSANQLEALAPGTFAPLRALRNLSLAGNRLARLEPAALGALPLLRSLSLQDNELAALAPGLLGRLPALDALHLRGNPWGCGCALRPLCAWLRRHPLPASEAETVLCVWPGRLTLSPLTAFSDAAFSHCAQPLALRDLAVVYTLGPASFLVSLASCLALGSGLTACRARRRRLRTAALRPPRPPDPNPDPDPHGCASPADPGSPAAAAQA
Chain of NAD(+) hydrolase SARM1 (Homo sapiens) (Q6SZW1 whole entry, looked up): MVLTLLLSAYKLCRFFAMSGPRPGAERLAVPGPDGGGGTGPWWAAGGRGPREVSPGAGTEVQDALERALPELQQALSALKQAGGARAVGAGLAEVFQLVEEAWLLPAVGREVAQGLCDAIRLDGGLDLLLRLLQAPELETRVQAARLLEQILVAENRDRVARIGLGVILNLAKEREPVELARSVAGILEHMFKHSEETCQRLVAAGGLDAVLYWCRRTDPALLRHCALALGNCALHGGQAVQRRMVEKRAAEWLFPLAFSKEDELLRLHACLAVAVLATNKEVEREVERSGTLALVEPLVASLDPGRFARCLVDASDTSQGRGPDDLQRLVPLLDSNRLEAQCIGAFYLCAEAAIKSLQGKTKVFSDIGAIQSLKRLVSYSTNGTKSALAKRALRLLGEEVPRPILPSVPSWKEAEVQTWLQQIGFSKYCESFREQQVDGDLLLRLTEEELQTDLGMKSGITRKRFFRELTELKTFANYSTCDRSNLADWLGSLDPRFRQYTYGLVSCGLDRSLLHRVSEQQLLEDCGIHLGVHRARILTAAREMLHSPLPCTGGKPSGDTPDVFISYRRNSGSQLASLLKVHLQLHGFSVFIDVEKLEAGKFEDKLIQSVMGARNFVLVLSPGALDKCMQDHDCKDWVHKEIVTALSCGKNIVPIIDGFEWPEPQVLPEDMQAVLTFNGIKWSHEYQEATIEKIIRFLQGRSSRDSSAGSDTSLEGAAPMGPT

Turning to `CN(C)CCC(c1ccc(Cl)cc1)c1ccccn1` (centres undefined), the fluorescence ratio was 1.05 (inactive) in experiment [1] and 1.02 (inactive) in experiment [4]. Besides, the inhibition was -1.98% (inactive) in experiment [2], -3.95% (inactive) in experiment [3] and 14.7% (inactive) in experiment [5]. Also, the mean signal in [6] was 225 (inactive). In addition, in experiment [7], the red/green cell ratio (normalised) was 1.02 (inactive). For the same compound, the normalised cell number in experiment [7] (setting [20]) turned out to be 0.91; in [7] (setting [21]), 0.93. In addition, the z-score was -0.0722 (inactive) and 0.91 (inactive) and 0.217 (inactive) in [8] (setting [22]); 0.675 and 0.216 and -0.121 in experiment [8] (setting [23]). Besides, the remaining NAD in experiment [9] is 10 nM (inactive). In addition, the log fold change Tl+ flux in experiment [10] is 0.0819 (inactive); in experiment [11] it was 0.0184 (inactive); in experiment [12] it was -0.0284 (inactive); in [13], -0.059 (inactive); in experiment [14], 0.0906 (active); in [15] it was 0.0118 (inactive).
Consider `CNCCC=C1c2ccccc2CCc2ccccc21`, for which the figures for the fluorescence ratio in experiment [1] and in experiment [4] were 1.02 (inactive) and 0.99 (inactive), respectively. Also, the inhibition in [2] was -5.91% (inactive); in experiment [3], -4.29% (inactive); in experiment [5] it was -10.4% (inactive). The mean signal in experiment [6] is 233 (inactive). For the same compound, the red/green cell ratio (normalised) in experiment [7] was 1.12 (inactive). For the same compound, the normalised cell number turned out to be 1.12 in experiment [7] (setting [20]) and 1.26 in experiment [7] (setting [21]). Further, the z-score in [8] (setting [22]) is -0.337 (inactive); in experiment [8] (setting [23]), -0.307; in [17] it was -1.28 (inactive) and -1.35 (inactive). Moreover, in experiment [9], the remaining NAD is 10 nM (inactive). The luciferase signal in experiment [16] was 120 AU (inactive). In addition, the log fold change Tl+ flux in experiment [10] is 0.169 (active); in experiment [11], 0.217 (active); in experiment [12], 0.00764 (inactive); in experiment [13], 0.0226 (inactive); in [14], 0.165 (active); in [15] it was 0.126 (active).
Take `COc1cccc(-c2cc(=O)c3ccc(OC)cc3o2)c1`: in experiment [5], the inhibition was -2.44% (inactive). Moreover, the red/green cell ratio (normalised) in experiment [7] is 1.01 (inactive). The normalised cell number worked out at 1.02 in experiment [7] (setting [20]) and 1.03 in [7] (setting [21]).
With `CCC(=O)OCC(=O)[C@@]1(OC(=O)CC)[C@@H](C)C[C@H]2[C@@H]3CCC4=CC(=O)C=C[C@]4(C)[C@@]3(Cl)[C@@H](O)C[C@@]21C`, in experiment [18], the parasite load remaining was 87.4% (inactive) and 97.8% (inactive). The viability in [18] was 126% and 93.5%. Besides, the values for the fluorescence ratio in experiment [1] and in experiment [4] were 1.01 (inactive) and 0.96 (inactive), respectively. In addition, the inhibition was 0.45% (inactive) in experiment [2], 2.57% (inactive) in experiment [3] and -4.35% (inactive) in experiment [5]. Also, the fold change in [19] (stronger effect = lower value, cell number ratio, induced over uninduced) is 0.914 (inactive) and 0.792 (inactive); in experiment [19] (measured here: relative caspase fold change +Dox/-Dox), 1.6 and 1.23. Besides, the cell count in experiment [19] (measured here: total cells with miR-34 induction, stronger effect = lower value) is 6840 and 6120; in experiment [19] (measured here: total cells without miR-34 induction) it was 7490 and 7730. Besides, the z-score in experiment [8] (setting [22]) was 0.616 (inactive); in [8] (setting [23]) it was 1.23; in experiment [17], -1.24 (inactive). Besides, in experiment [9], the remaining NAD is 10 nM (inactive). Also, the luciferase signal in [16] is 188 AU (inactive). For the same compound, the log fold change Tl+ flux was -0.163 (active) in [10]; -0.0617 (inactive) in experiment [11]; 0.021 (inactive) in experiment [12]; -0.105 (active) in [13]; 0.0418 (inactive) in experiment [14]; 0.0132 (inactive) in experiment [15].
`Cc1ccc(N(CC2=NCCN2)c2cccc(O)c2)cc1`: the inhibition in experiment [5] is -2.41% (inactive). Also, the mean signal in experiment [6] is 229 (inactive). The red/green cell ratio (normalised) in experiment [7] was 1 (inactive). Further, the normalised cell number in experiment [7] (setting [20]) was 0.96; in experiment [7] (setting [21]), 0.97. In addition, the z-score in experiment [8] (setting [22]) was 0.136 (inactive) and 0.319 (inactive) and 0.784 (inactive); in experiment [8] (setting [23]), -0.0354 and 0.524 and 0.332; in [17], -0.355 (inactive) and 0.035 (inactive). Also, in experiment [9], the remaining NAD was 10 nM (inactive). Also, in [16], the luciferase signal is 116 AU (inactive).
